# Reference: PubChem BioAssay (NCI)
# About 79,000 compounds went through this panel and 15% of them were active in at least one assay; those are over-represented in the sample as a whole. Values without a mark were called inactive. Active and inactive are the calls of the source. Cut-off read from the data, not from the text of the source: active = growth inhibition above about 70%; inactive = the rest.
# Columns and labels:
# [1] = NCI Yeast Anticancer Drug Screen. Data for the rad50 strain (AID 155);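 note: 0% = growth of vehicle-only cultures of the same strain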; settings: S. cerevisiae rad50 strain growth inhibition; at 50.0 µM; hits give high values
# Method in brief: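 A DNA repair-deficient yeast mutant serves as the test organism; compound-induced growth inhibition is calculated against vehicle-treated cells.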
# [2] = NCI Yeast Anticancer Drug Screen. Data for the mec2-1 strain (AID 157); settings: S. cerevisiae mec2-1 strain, at 50.0 µM, hits give high values
# Method in brief: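 Strain: mec2-1 (DNA repair/cell cycle alteration). Compound exposure, then growth measured; inhibition expressed relative to vehicle.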
# [3] = NCI Yeast Anticancer Drug Screen. Data for the sgs1 mgt1 strain (AID 161);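 note: 0% = growth of cultures given vehicle only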; settings: S. cerevisiae sgs1 mgt1 strain, at 50.0 µM, hits give high values
# Method in brief: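 Genetically altered yeast, compound exposure, growth inhibition relative to vehicle.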
# [4] = NCI Yeast Anticancer Drug Screen. Data for the cln2 rad14 strain (AID 165);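 note: 0% = growth equal to vehicle treated cultures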; settings: S. cerevisiae cln2 rad14 strain, at 50.0 µM, hits give high values
# Method in brief: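 Compounds are applied to the cln2 rad14 yeast strain, and growth is then compared with that of vehicle-treated cultures to give inhibition.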
# [5] = NCI Yeast Anticancer Drug Screen. Data for the bub3 strain (AID 167); settings: S. cerevisiae bub3 mutant strain, at 50.0 µM, hits give high values
# Method in brief: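 Inhibition values come from growth of compound-treated mutant yeast normalised to vehicle-treated controls.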
# [6] = NCI Yeast Anticancer Drug Screen. Data for the mlh1 rad18 strain (AID 175); settings: S. cerevisiae mlh1 rad18 strain growth inhibition; at 50.0 µM; hits give high values
# Method in brief: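 Read-out is yeast growth inhibition, calculated against vehicle-only controls. The compound was applied to a strain engineered with DNA damage repair alterations.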
Structure (SMILES),growth inhibition [1],growth inhibition [2],growth inhibition [3],growth inhibition [4],growth inhibition [5],growth inhibition [6]
Clc1ccc(N[P+](c2ccccc2)(c2ccccc2)c2ccccc2)cc1.[Cl][Fe]([Cl])([Cl])[Cl],39.3%,12%,45.4%,5%,5.8%,17.8%
NC(N)=N/N=C1/C(=O)N(C2CCCCCC2)C(=O)C1C(=O)NC1CCCCCC1 (stereo not given),35.8%,5.3%,14.9%,23.9%,6.4%,28.1%
CCOC(=O)C(Cc1ccc(OCc2ccccc2)c(OCc2ccccc2)c1)(NC=O)C(=O)OCC,36.6%,-1.6%,19.8%,-14.8%,-9.9%,9%
O=Cc1cc(N=Nc2ccc(S(=O)(=O)O)cc2)ccc1O,5.8%,-35.5%,-1.45%,14.9%,-17.6%,3.6%
CCOC(=O)C(C(=O)OCC)=c1sc(=C(C(=O)OCC)C(=O)OCC)s1,20.2%,7.8%,17.1%,5.05%,-2.5%,9.3%
N#Cc1ccc(Oc2ccc(C#N)cc2)cc1,12.2%,-19.6%,-8.45%,18.4%,-0.4%,-1.1%
CCCC(=O)C(O)CCC (stereo not given),-20.5%,-16.7%,-2.6%,-47.9%,1.65%,-26.1%
O=c1[nH]c(-c2ccccc2)c(-c2ccccc2)nc1Cl,6.35%,1.8%,6.5%,-11.7%,-19.1%,18.1%
O=C1C2CCCCC2C(=O)N1O (stereo not given),60.1%,-1.5%,18.8%,16.6%,1.45%,9.25%
O=c1c2cccnc2cc(-c2ccccc2)n1CCO,-27.5%,-12.3%,-16.2%,4.55%,3.3%,-4.15%
CC(C)(C)Oc1cc(F)c(C(C)(C)C)cc1C(C)(C)C,-4%,-7.4%,-2.4%,8.75%,0.05%,10.7%
COC1=CC(=O)/C(=C(O)/C=C/c2ccccc2)C(=O)C1(C)C,3.2%,-1.65%,16.9%,-2.5%,14.6%,29.4%
CCC(=N\NC(=S)NC)/C(C)=N\NC(=S)NC,-8.3%,-6.4%,-6.5%,-36.1%,9.1%,-14.2%
CC(C)C(O)C(C)N (stereo not given),1.4%,-5.9%,0.7%,4.9%,3.2%,3.5%
CNC(=O)c1ccccc1N=NN(C)C,-0.65%,19.4%,4.05%,13.7%,15.7%,40.5%
Cc1ccc(N=NN(C)C)cc1,2.55%,3.65%,-9.55%,-2.6%,1.55%,33%
COC(=O)/C=C(/C(=O)OC)N(O)C(=O)CN1C(=O)c2ccccc2C1=O,-16%,-15.9%,-18.7%,-17.3%,-5.85%,-23.2%
OCCOCC#CCOCCO,3.9%,-0.25%,-2.35%,-7.45%,-9.25%,9.3%
O=C1CCCCCCCCCCC1,-8.1%,-62.7%,-17.6%,15.2%,-17.1%,3.1%
O=C(/C=C\c1ccco1)NC(=O)NC(=O)N1CCCCC1,-0.7%,-22.3%,-2.05%,-16.4%,-9.15%,4.7%

Structure (SMILES),growth inhibition [1],growth inhibition [2],growth inhibition [3],growth inhibition [4],growth inhibition [5],growth inhibition [6]
c1cc(C2CCCCC2)ccc1C1CCCCC1,-7.4%,-19.1%,-20.6%,-58.1%,-16.1%,-3.9%
c1ccc2c(c1)ncc1cc3c(cc12)[nH]c1ccccc13,40.9%,7.5%,16.6%,-11.1%,-10.4%,26.6%
O=c1[nH][nH]c(=O)c2c1nc(SCc1ccc(Br)cc1)n2Cc1ccccc1,16.9%,0.3%,-7.95%,1.85%,-2.35%,3.8%
CC(=O)/C(=C/N1C(=O)CC(=O)NC1=S)C(=O)Nc1ccccc1,-24.8%,-26.5%,-39.9%,3.85%,-17.5%,-20.7%
CC(C)/C(=N\N=C(\c1ccccc1)C(C)C)c1ccccc1,-2.6%,25.5%,3%,-7.7%,16.3%,18.1%
CC1=C(C(=O)Nc2ccc([N+](=O)[O-])cc2)C(c2ccc3c(c2)OCO3)C(C(=O)Nc2ccc([N+](=O)[O-])cc2)=C(C)N1,8.65%,15.3%,21.6%,24.4%,10.2%,7.05%
CC1OCC2OC(C)OC(C(C3C(=O)CC(C)(C)CC3=O)C3C(=O)CC(C)(C)CC3=O)C2O1 (stereo not given),17.4%,6.3%,19.2%,-8.3%,26.2%,22.8%
O=C(Nc1ccccc1O)C(O)C(O)C(O)C(O)CO (stereo not given),35%,30.7%,38.8%,23.2%,52.1%,58.8%
N#CC(c1ccccc1)c1ccccn1 (stereo not given),5.9%,8.35%,8.75%,-9.2%,5.5%,2.75%
CC1(C)OC(=O)c2c(cc(N3CCOCC3)oc2=O)O1,3.35%,-2.9%,1.35%,9.55%,11.1%,-1.25%
CC12CCC(=O)[C@@]1(C)CCCC2O (stereo not given in full),-34.2%,-34.4%,-12.8%,-34.6%,-26.8%,-32.2%
O=[N+]([O-])CC1CCCCC1,-2.7%,-19.9%,6.85%,14.3%,-1.3%,19.1%
NC(=S)N/C=C(/c1ccc(Cl)cc1Cl)S(=O)(=O)Cc1ccc(Cl)cc1Cl,6.85%,-6.7%,9.6%,6.95%,0.2%,9.7%
Cc1cc(=O)c2c(C)nn(-c3ccccc3)c2[nH]1,-16.3%,-36.2%,10.3%,-9.15%,2.4%,-1.85%
O=C(Cc1n[nH]c(=S)nc1CC(=O)c1cccnc1)c1cccnc1,7.8%,12.2%,16.1%,-1%,26.8%,2.7%
O=S(=O)(O)c1cc(N=Nc2cc(S(=O)(=O)O)c3cccnc3c2O)ccc1/C=C/c1ccc(N=Nc2cc(S(=O)(=O)O)c3cccnc3c2O)cc1S(=O)(=O)O.[Na+].[Zn+2],-15.2%,-8.65%,-9.85%,-75.6%,-44%,-86.7%
C#CCSC(=N)N,5.4%,-6.9%,8.9%,5.2%,8.8%,5.75%
O=[N+]([O-])c1ccc(OC2CC3C4C=CC3C2C4)c([N+](=O)[O-])c1 (stereo not given),-27.9%,-17.1%,-5.45%,20.8%,-9.6%,-24.6%
O=C(Nc1ccc(Br)cc1)OCC1CC2C=CC1C2 (stereo not given),43.5%,70.8% (active),79.9% (active),42%,33.9%,47.4%
O=C(N=C1[Se]C(=Nc2ccccc2)C(=Nc2ccccc2)N1c1ccc(Cl)cc1)c1ccccc1,-13.8%,-10.4%,-27.1%,-22.9%,-9.25%,-21.4%
